Measurements from PubChem BioAssay (NCATS).
Results filed as inconclusive are left out. A number with no mark means an inactive call. The source made the active and inactive calls. The call rests on the fitted dose curve; in most records, active means well fitted cell-killing curve with a large enough effect; inconclusive means small, poorly fitted or top-dose-only effect; inactive means flat fitted curve, though single readings scatter.

Experiment: Cell Viability - SH-SY5Y (AID 544);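 further: 0% = DMSO alone and -100% = 100 µM tamoxifen; nearly all actives have a fitted effect of over 55% in size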
Conditions: SH-SY5Y neuroblastoma cell viability; at 92.2 µM (top of the series)
Excerpt: NIH Chemical Genomics Center [NCGC]
NIH Molecular Libraries Screening Centers Network [MLSCN]
National Institutes of Environmental Health Sciences [NIEHS]
National Toxicology Program [NTP]
We have developed a 1536-well cell-based assay for quantitative high throughput screening (qHTS) against a number of cell lines to determine in vitro cytotoxicity of small molecules. This particular assay uses the SH-SY5Y cell line which is derived from human neuroblastoma.
NCGC Assay Protocol Summary:
The CellTiter-Glo luminescent cell viability assay (Promega) is a homogeneous method to measure the number of viable cells in culture. The end point readout of this assay is based on quantitation of intracellular ATP, an indicator of metabolic activity, using the luciferase reaction. Luciferase catalyzes the oxidation of beetle Luciferin to oxyluciferin and light in the presence of ATP. The luminescent signal is proportional to amount of ATP present.
Using the CellTiter-Glo luminescent cell viability assay, the amount of cellular ATP was measured in the SH-SY5Y cell line with complete culture medium following compound treatment for 40 hours. The assay was performed in opaque white Kalypsys 1536-well plates. In the screen, tamoxifen and doxorubicin were used as positive controls. Library compounds were measured for their ability to cause acute toxicity in the cell line, as reflected by a decrease in intracellular ATP levels, in a concentration-dependent manner. […] AC50 values were determined from concentration-response data modeled with the standard Hill equation.
qHTS protocol for CellTiter Glo SH-SY5Y cellular assay
[Step] [Parameter] [Value] [Description]
1. Reagent; 5 uL; 1500 SH-SY5Y cells/well
2. Time; 5 hr; 37 °C incubation
4. Controls; 23 nL; Tamoxifen 0.34 uM to 100 uM & Doxorubicin 0.02 nM to 100 uM
5. Time; 40 hr; 37 °C incubation
6. Reagent; 5 uL; CellTiter Glo reagent
7. Time; 20 min; Room Temperature
8. Detection; Luminescence; Viewlux plate reader
Keywords: cell viability, cytotoxicity, SH-SY5Y cell line, luminescence, NTPHTS, NTPHTS_NCGC, NIEHS, EPA, DSSTox, MLSMR, MLSCN, NIH Roadmap, qHTS, NCGC

SMILES | viability change, negative = cytotoxic
CCN(CC)C(=O)c1cccc(C)c1 | -22.4%
CCCC(O)C(CC)CO (stereo unspecified) | -7.87%
CC(=O)Nc1ccc(C(=O)O)cc1 | -7.67%
O=C(O)CCCCC1CCSS1 (stereo unspecified) | -17.1%
FC(F)(F)C(Cl)Br (stereo unspecified) | -0.71%
CCCCOC(=O)c1ccc(N)cc1 | -11.2%
Cc1cc(=O)[nH]c(=S)[nH]1 | -4.62%
CC(=O)NS(=O)(=O)c1ccc(N)cc1 | -13.1%
CCCCCCCC(=O)OCC(COC(=O)CCCCCCC)OC(=O)CCCCCCC | -12.2%
Cc1cc(C)nc(NS(=O)(=O)c2ccc(N)cc2)n1 | -0.461%
CC1CC(OC(=O)c2ccccc2O)CC(C)(C)C1 (stereo unspecified) | -0.877%
O=C1C(c2[nH]c3ccccc3c2O)=Nc2ccccc21 | -102% (active)
COc1ccc(O)cc1 | 4.2%
CC(=O)OCC(COC(C)=O)OC(C)=O | 13.4%
C=CCNC(N)=S | -6.07%
CC(=O)Nc1ccccc1 | -26.9%
CCCCCC(N)=O | -5.16%
O=C(c1ccccc1)C(O)c1ccccc1 (stereo unspecified) | -3.66%
Cc1c(N(C)C)c(=O)n(-c2ccccc2)n1C | -14.6%
CC(=O)Nc1cccc(O)c1 | 15.1%
Nc1ccc(S(=O)(=O)c2ccc(N)cc2)cc1 | -10.9%
